Test results reported in the supplement of paper PMC10849652.
About 7,900 targets were measured; listed, in parts, are those with a hit and a random draw of the rest. About 0.6% of all pairs of compound and target were hits.

compound: c1cn2cc(-c3ccc4cn[nH]c4c3)nc(Nc3ccc(N4CCOCC4)cc3)c2n1 [entospletinib]; experiment: log2 fold change, soluble protein after heating vs DMSO (PISA); higher = thermal stabilisation; K562 cells, 10 uM, 30 min; active = over 0.2 and 3.5 SD of the protein, either way, in both replicates (recomputed)
Summary of the method: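 K562 cells at 2×10^6 cells/mL were treated for 30 min with 10 μM compound, and aliquots were heated for 3 min over 48°C-58°C before pooling. Extraction used PBS with 0.5% NP-40 at 4°C, and soluble protein was the supernatant after 21,000xg for 90 min, measured by TMTpro 16plex LC-MS/MS with channel sums equalised. Thermal stability values, relative to control samples and from duplicates, are log2 fold changes.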

Sequence of UniProt P14618 (P14618 whole entry, looked up): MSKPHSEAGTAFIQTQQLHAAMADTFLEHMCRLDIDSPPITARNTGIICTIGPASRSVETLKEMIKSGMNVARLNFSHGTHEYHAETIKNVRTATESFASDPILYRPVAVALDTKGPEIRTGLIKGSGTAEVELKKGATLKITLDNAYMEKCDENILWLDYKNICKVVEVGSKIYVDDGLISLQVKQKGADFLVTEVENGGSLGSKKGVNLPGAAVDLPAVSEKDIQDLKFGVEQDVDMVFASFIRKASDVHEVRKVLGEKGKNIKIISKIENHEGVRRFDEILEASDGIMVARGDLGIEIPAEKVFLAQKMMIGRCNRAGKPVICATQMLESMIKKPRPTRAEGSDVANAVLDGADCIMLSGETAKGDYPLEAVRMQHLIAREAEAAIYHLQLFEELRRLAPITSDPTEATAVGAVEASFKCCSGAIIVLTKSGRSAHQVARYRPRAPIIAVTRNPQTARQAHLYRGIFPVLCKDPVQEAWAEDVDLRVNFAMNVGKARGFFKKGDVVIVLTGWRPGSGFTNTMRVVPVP
Sequence of UniProt Q10713 (Q10713 whole entry, looked up): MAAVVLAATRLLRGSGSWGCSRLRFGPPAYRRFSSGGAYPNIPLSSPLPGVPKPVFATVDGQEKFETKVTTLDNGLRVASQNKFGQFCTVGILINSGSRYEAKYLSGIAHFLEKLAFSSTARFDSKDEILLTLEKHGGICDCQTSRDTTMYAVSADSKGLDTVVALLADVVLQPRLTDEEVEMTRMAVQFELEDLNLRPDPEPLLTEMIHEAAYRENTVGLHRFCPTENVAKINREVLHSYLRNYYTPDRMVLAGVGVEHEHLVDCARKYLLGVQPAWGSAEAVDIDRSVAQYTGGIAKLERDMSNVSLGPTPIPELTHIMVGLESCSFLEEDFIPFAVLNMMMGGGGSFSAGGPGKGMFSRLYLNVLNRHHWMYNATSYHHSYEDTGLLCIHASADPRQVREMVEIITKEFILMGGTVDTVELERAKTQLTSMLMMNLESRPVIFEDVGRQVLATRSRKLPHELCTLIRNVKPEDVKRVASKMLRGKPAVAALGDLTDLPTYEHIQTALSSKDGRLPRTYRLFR
Sequence of UniProt Q8WUA2 (Q8WUA2 whole entry, looked up): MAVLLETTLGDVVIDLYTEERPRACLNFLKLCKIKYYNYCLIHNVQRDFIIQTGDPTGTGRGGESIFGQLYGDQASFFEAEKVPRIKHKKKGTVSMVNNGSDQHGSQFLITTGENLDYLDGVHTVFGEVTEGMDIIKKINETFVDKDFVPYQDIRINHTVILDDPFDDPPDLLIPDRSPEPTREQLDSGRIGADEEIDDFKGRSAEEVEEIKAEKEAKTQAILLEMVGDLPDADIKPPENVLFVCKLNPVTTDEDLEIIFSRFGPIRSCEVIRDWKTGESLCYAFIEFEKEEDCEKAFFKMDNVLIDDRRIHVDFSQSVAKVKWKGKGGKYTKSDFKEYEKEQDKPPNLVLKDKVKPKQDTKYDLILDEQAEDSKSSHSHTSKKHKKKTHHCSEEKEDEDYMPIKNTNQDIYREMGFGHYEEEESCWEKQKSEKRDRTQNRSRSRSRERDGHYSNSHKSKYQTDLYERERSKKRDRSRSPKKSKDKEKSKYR
Sequence of UniProt Q92968 (Q92968 whole entry, looked up): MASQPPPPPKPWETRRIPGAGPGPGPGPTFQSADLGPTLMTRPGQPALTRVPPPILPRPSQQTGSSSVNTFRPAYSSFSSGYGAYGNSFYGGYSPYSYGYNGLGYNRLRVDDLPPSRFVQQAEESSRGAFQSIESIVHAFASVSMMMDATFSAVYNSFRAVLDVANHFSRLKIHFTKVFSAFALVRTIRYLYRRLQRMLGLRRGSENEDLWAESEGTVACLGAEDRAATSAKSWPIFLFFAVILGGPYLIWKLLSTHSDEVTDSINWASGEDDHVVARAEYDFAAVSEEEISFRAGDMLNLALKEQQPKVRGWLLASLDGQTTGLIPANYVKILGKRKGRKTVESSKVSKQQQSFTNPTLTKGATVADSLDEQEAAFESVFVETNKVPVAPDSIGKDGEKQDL
Sequence of UniProt Q04759 (Q04759 whole entry, looked up): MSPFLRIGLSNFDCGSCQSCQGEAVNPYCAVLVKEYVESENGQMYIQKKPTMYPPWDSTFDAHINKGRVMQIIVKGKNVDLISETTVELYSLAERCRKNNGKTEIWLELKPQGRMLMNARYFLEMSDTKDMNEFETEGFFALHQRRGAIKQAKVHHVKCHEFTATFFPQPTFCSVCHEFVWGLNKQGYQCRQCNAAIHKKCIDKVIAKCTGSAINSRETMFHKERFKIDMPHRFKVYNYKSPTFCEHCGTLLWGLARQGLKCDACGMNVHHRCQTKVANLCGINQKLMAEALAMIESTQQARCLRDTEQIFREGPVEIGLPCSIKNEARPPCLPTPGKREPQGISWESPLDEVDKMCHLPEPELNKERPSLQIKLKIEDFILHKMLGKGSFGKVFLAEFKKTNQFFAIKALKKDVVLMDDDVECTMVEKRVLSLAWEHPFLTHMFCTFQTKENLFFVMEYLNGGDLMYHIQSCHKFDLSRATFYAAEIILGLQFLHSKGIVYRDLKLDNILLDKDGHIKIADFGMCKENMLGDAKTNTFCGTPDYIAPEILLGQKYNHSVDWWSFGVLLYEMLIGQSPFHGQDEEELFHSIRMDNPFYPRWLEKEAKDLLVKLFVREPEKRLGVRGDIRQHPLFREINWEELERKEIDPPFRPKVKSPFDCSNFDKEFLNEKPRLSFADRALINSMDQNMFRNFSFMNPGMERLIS
Sequence of UniProt Q96A00 (Q96A00 whole entry, looked up): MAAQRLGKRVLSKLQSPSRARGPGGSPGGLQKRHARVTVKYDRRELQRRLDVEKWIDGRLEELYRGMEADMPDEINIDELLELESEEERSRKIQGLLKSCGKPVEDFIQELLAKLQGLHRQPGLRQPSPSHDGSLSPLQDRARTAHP
Sequence of UniProt P25788 (P25788 whole entry, looked up): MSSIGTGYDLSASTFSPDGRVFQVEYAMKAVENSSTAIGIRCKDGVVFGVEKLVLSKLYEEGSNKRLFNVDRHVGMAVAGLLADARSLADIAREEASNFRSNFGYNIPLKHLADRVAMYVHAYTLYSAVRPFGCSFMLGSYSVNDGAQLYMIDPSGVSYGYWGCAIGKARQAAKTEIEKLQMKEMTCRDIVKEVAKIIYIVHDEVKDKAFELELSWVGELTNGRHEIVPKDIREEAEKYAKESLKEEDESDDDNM
Sequence of UniProt P53801 (P53801 whole entry, looked up): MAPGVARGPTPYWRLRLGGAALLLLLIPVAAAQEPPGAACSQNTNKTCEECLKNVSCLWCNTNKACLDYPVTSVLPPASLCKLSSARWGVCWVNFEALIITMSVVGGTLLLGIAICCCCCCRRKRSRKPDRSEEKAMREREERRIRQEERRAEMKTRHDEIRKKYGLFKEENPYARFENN
Sequence of UniProt Q9H300 (Q9H300 whole entry, looked up): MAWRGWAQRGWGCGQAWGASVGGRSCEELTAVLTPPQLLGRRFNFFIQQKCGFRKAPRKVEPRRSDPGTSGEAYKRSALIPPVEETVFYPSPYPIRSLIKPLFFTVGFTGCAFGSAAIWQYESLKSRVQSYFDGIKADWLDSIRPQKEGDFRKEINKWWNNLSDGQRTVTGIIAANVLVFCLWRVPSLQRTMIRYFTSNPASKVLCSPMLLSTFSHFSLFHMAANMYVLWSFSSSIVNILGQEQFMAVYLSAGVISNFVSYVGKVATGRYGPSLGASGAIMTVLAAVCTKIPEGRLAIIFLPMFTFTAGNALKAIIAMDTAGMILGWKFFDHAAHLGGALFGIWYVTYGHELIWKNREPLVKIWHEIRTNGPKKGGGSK
Sequence of UniProt Q15121 (Q15121 whole entry, looked up): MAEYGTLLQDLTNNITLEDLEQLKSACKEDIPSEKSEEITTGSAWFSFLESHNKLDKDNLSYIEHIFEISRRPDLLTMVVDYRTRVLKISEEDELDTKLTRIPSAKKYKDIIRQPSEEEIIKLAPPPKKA
Sequence of UniProt Q15366 (Q15366 whole entry, looked up): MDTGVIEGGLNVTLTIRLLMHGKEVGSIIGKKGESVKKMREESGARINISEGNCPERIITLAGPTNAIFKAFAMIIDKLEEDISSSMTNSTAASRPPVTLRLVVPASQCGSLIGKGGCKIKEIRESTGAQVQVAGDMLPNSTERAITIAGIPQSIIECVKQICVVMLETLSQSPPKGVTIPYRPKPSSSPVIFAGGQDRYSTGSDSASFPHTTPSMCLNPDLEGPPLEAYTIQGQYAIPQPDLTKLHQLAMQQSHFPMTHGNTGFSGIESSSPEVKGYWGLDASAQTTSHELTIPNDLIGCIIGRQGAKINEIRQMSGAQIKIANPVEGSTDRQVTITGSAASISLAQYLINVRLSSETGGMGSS
Sequence of UniProt P41247 (P41247 whole entry, looked up): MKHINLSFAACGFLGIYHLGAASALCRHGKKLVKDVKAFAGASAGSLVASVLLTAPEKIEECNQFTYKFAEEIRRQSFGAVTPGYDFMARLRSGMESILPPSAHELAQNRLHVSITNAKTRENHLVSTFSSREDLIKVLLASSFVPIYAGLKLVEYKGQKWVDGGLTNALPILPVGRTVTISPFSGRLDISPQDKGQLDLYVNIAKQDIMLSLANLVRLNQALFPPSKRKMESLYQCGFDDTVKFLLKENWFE
Sequence of UniProt O15305 (O15305 whole entry, looked up): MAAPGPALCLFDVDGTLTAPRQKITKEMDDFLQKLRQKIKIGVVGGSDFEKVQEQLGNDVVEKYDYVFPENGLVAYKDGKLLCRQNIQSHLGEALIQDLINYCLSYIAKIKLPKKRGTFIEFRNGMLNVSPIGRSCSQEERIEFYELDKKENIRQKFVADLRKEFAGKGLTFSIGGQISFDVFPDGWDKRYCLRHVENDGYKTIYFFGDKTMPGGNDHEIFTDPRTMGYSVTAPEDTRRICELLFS
Sequence of UniProt Q8TAP8 (Q8TAP8 whole entry, looked up): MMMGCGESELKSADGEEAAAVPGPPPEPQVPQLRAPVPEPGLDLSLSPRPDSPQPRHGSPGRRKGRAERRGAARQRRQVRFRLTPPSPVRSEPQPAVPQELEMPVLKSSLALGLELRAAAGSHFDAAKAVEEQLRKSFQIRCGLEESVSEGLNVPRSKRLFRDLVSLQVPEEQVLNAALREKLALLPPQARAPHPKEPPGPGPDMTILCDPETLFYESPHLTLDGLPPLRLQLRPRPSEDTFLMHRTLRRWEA

| Target | log2 fold change |
| --- | --- |
| PRKACB isoform 2 (UniProt P22694) | -0.019 (inactive) |
| PATL1 (UniProt Q86TB9) | 0.076 (inactive) |
| PDE12 (UniProt Q6L8Q7) | -0.033 (inactive) |
| PRKCQ (UniProt Q04759) | 0.017 (inactive) |
| PSMD12 (UniProt O00232) | 0.032 (inactive) |
| PKM (UniProt P14618) | -0.04 (inactive) |
| PPIL4 (UniProt Q8WUA2) | 0.035 (inactive) |
| PCBP2 isoform 3 (UniProt Q15366) | 0.009 (inactive) |
| POLA2 (UniProt Q14181) | -0.047 (inactive) |
| PFAS (UniProt O15067) | -0.399 (active) |
| PARL (UniProt Q9H300) | 0.018 (inactive) |
| PSME4 (UniProt Q14997) | -0.003 (inactive) |
| PSMD1 (UniProt Q99460) | -0.012 (inactive) |
| PKM isoform 2 (UniProt P14618) | 0.128 (inactive) |
| PTTG1IP (UniProt P53801) | -0.044 (inactive) |
| POLR2E (UniProt P19388) | 0.032 (inactive) |
| PDCD6 (UniProt O75340) | 0.024 (inactive) |
| PEA15 isoform 2 (UniProt Q15121) | 0.009 (inactive) |
| PPP2R5C isoform 4 (UniProt Q13362) | -0.023 (inactive) |
| PLCB3 (UniProt Q01970) | 0.028 (inactive) |

| Target | log2 fold change |
| --- | --- |
| PC (UniProt P11498) | 0.002 (inactive) |
| PSMA3 (UniProt P25788) | 0.009 (inactive) |
| PDCD4 (UniProt Q53EL6) | -0.002 (inactive) |
| PIGH (UniProt Q14442) | -0.034 (inactive) |
| PPP1R35 (UniProt Q8TAP8) | -0.04 (inactive) |
| PIP4K2C (UniProt Q8TBX8) | -0.031 (inactive) |
| PELP1 (UniProt Q8IZL8) | -0.041 (inactive) |
| PSMD6 (UniProt Q15008) | 0.058 (inactive) |
| PIK3C3 (UniProt Q8NEB9) | 0.039 (inactive) |
| PMPCA (UniProt Q10713) | -0.046 (inactive) |
| PPP1R14A (UniProt Q96A00) | 0 (inactive) |
| PEX13 (UniProt Q92968) | 0.012 (inactive) |
| PARP16 isoform 3 (UniProt Q8N5Y8) | 0.074 (inactive) |
| POLR2C (UniProt P19387) | 0.138 (inactive) |
| PKN1 isoform 2 (UniProt Q16512) | 0.014 (inactive) |
| PNPLA4 (UniProt P41247) | 0.003 (inactive) |
| PPT1 (UniProt P50897) | 0.057 (inactive) |
| PMM2 (UniProt O15305) | -0.194 (inactive) |
| QRICH1 (UniProt Q2TAL8) | -0.054 (inactive) |
